From PubChem BioAssay (NCATS)
Results filed as inconclusive are left out. Values without a mark were called inactive. Activity calls are given as the source filed them. Calls follow the shape of the dose curve; as a rule, active = well fitted inhibition curve with a large enough effect; inconclusive = small, poorly fitted or top-dose-only effect; inactive = no such curve, though single readings can be large or run the other way.

Biological target: N-terminal Xaa-Pro-Lys N-methyltransferase 1 (Homo sapiens) (UniProt Q9BV86)
Sequence (Q9BV86 whole entry, looked up): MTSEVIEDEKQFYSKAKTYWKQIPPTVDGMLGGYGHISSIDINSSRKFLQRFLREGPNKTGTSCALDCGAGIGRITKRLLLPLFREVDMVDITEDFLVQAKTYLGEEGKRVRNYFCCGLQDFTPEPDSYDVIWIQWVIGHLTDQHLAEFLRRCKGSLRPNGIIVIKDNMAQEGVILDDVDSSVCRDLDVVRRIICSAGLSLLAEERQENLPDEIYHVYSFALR
Test: qHTS Assay for Inhibitors of N-terminal methyltransferase 1 (NTMT1): LOPAC validation of the NTMT1 SAHH-coupled ThioGlo3 Assay (AID 1347143);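 also: SAH from peptide methylation measured as thiol fluorescence via SAHH coupling and ThioGlo3; nearly all actives have a fitted effect of over 70% in size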
Conditions: recombinant NTMT1, SAHH-coupled ThioGlo3 fluorescence; series mostly up to 114 µM; activity change, negative = inhibition: at the top concentration
Excerpt: Assay Submitter (PI): Rong Huang Ph.D, Purdue University, West Lafayette, IN 47907 The N-terminal methytransferase 1 is the first methyltransferase that methylates protein alpha-N-amines and plays an important role in regulating cell mitosis, chromatin interactions and DNA repair. It is observed to be over-expressed in various cancer patient tissues like malignant melanoma and colorectal cancer tissues. Knockdown of NTMT1 in cancer cells causes cell mitotic defects and enhances sensitivity to DNA damaging chemotherapeutics. […] These critical cellular processes in which NTMT1 is implicated, coupled with emerging links to cellular dysfunction, strengthen the inference that NTMT1 is a compelling novel anticancer target. Progress have been made in understanding the molecular properties of NTMT1 and the biological consequences of protein alpha-N-terminal methylation, but there are no specific small molecule probes available for NTMT1 to fully characterize its MTase activity. To address this unmet need, a panel of assay is created and established to enable quantitative high-throughput screening (qHTS) for novel, potent, and selective small molecule NTMT1 inhibitors. Two orthogonal qHTS that use different reagents (ThioGlo vs. MTaseGlo) are developed for primary robotic screening against the NCATS chemical library of more than 400,000 small molecules. Identified inhibitors are reacquired, validated, and further characterized. […] A pilot screen against the LOPAC library of 1280 compounds is carried out to assess performance of the optimized qHTS in 1536-well plate format. Early Translation Branch (ETB) National Center for Advancing Translational Sciences (NCATS) National Institute of Health (NIH)
Materials: NTMT1 enzyme, substrate SPKRIA, control peptide RCC1-6 is provided by the Huang laboratory. ThioGlo3 Assay: In brief, 125nM NTMT1 enzyme was dispensed into a 1536-well assay plate with Aurora Discovery BioRAPTR Flying Reagent Dispenser (FRD, Beckton-Dickenson). Compounds (at various concentration) or 1uM RCC1-6 (SPKRIA) control were transferred to the assay plate using the Kalypsys 1536-pintool apparatus. After 1 min of room temperature incubation, 1uL of substrate (100uM SAM, 10uM SAHH, 15uM ThioGlo3) was added to the wells bringing the final assay volume to 4uL. Initial (background) fluorescence readout (EX: 340nm, EM: 450nm) was then detected using the PerkinElmer ViewLux microplate imager and a final fluorescence readout was taken after 30 min of room temperature incubation. The data was normalized to the background fluorescence.
% is scaled to controls: 0 for no effect and ±100 for the full control effect; potency is read from the fitted curve at half-maximal effect.

| SMILES | activity change, negative = inhibition | Potency |
| --- | --- | --- |
| NCCc1c[nH]c2ccc(C(N)=O)cc12 | -17.7% | – |
| C[C@@H]1O[C@@H](O[C@H]2C[C@@H](O)[C@]3(CO)[C@@H]4C(CC[C@]3(O)C2)[C@@]2(O)CC[C@H]([C@@H]3COC(=O)C3)[C@@]2(C)C[C@H]4O)[C@H](O)[C@H](O)[C@H]1O (stereo not given in full) | -9.75% | – |
| C[N+](C)(C)CC#CCOC(=O)Nc1cccc(Cl)c1 | -20.4% | – |
| NC(=O)c1cc(N2CC2)c([N+](=O)[O-])cc1[N+](=O)[O-] | -25.6% | – |
| CC(=O)NBr | -7.26% | – |
| CN1CCc2cc(O)cc3c2[C@H]1Cc1ccc(O)c(O)c1-3 | – | 35.5 µM (active) |
| CN1CCc2cccc(Cl)c2CC1 | -8.45% | – |
| COc1ccc2c(c1)C13CCCCC1C(C2)N(C)CC3 (stereo not given) | -12.2% | – |
| CCCN(CCC)C1Cc2cc(OC)c(OC)cc2C1 | -11.5% | – |
| CP(=O)(O)C1=CCNCC1 | -11.3% | – |
| CCCCCCCCCCCCCC(=O)O[C@@H]1[C@@H](C)[C@@]2(O)[C@@H](C=C(CO)C[C@@]3(O)C(=O)C(C)=C[C@@H]23)C2C(C)(C)[C@@]21OC(C)=O (stereo not given in full) | 22.1% | – |
| CNc1ccc2oc(C[C@H]3O[C@@]4(CC[C@H]3C)O[C@H]([C@H](C)C(=O)c3ccc[nH]3)[C@H](C)C[C@H]4C)nc2c1C(=O)O | – | 56.2 µM (active) |
| C[N+]1(C)CCN(c2ccccc2)CC1 | – | 28.2 µM (active) |
| NCCc1ccc(S(=O)(=O)F)cc1 | -6.55% | – |
| CC(N)c1cccc(Cl)c1Cl (stereo not given) | -14.9% | – |
| CC(C)(C)c1o[nH]c(=O)c1CC(N)C(=O)O (stereo not given) | -15.7% | – |
| OC1CCCCC1N1CCC(c2ccccc2)CC1 (stereo not given) | -13.7% | – |
| OCc1cnc[nH]1 | -10.3% | – |
| CC(C)CC(NP(=O)(O)O[C@@H]1O[C@@H](C)[C@H](O)[C@@H](O)[C@H]1O)C(=O)NC(Cc1c[nH]c2ccccc12)C(=O)O (stereo not given in full) | -4.1% | – |
| Nc1cc2c(ncn2CCOCP(=O)(O)O)c(=O)[nH]1 | -26.6% | – |

| SMILES | activity change, negative = inhibition | Potency |
| --- | --- | --- |
| Cc1cc([C@@H]2CCCN2C)on1 | -19.3% | – |
| c1ccc2c(c1)[I+]c1ccccc1-2 | – | 50.1 µM (active) |
| N[C@@]1(C(=O)O)CC[C@@H](C(=O)O)C1 | -15.2% | – |
| CCn1cnc2c(Nc3cccc(Cl)c3)nc(N[C@@H]3CCCC[C@@H]3N)nc21 | – | 8.91 µM (active) |
| CN(C(=O)Cc1ccc(Cl)c(Cl)c1)C(CN1CCCC1)c1cccc(OCC(=O)O)c1 (stereo not given) | -20.8% | – |
| CC1(C(=O)O)C2CCC(O2)C1(C)C(=O)O (stereo not given) | -16.9% | – |
| CC(=O)c1c(O)c(C)c(O)c(Cc2c(O)c3c(c(C(=O)/C=C/c4ccccc4)c2O)OC(C)(C)C=C3)c1O | – | 50.1 µM (active) |
| NCC(CP(=O)(O)O)c1ccc(Cl)cc1 (stereo not given) | -6.88% | – |
| C#CCN[C@H](C)Cc1ccccc1 | -19.4% | – |
| CC(C)(O)[C@@H]1[C@H]2OC(=O)[C@@H]1[C@]1(O)C[C@H]3O[C@]34C(=O)O[C@H]2[C@]14C (tested in a mixture with another compound) | -9.34% | – |
| CCNC(=O)[C@H]1O[C@@H](n2cnc3c(N)ncnc32)[C@H](O)C1O (stereo not given in full) | -10.7% | – |
| NC(Cc1cc(O)c(O)cc1O)C(=O)O (stereo not given) | – | 44.7 µM (active) |
| NC(N)=NOCC[C@H](N)C(=O)O | -19.5% | – |
| CC1OC1P(=O)(O)O (stereo not given) | -2.96% | – |
| C[N+](C)(C)CC#CCN1CCCC1=O | – | 28.2 µM (active) |
| C[C@H](Cc1ccc2c(c1)OC(C(=O)O)(C(=O)O)O2)NC[C@H](O)c1cccc(Cl)c1 | -8.64% | – |
| CCCN1CC[C@@H]2c3cc(O)ccc3CC[C@@H]21 | -22.7% | – |
| NCC(O)c1cc(O)c(O)cc1F (stereo not given) | – | 56.2 µM (active) |
| NC(=O)COc1c(F)cc(SCCNS(=O)(=O)c2ccccc2)cc1F | -17.3% | – |
| NCCCP(=O)(O)O | -11.7% | – |
